Source: the supplement of paper PMC7801607

How the values were obtained:
CHO = assay: % viability of CHO cells (MTT); higher = less toxic; details: 48 h
Summary of the method: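 CHO cells seeded at 10^6 cells/well were exposed to compound at 2 or 20 µM for 48 h. Survival, as percent of untreated cells, was measured with the colorimetric tetrazolium (MTT) assay.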

HepG2-A16-CD81 = assay: % inhibition of HepG2 viability (CellTiter-Glo); higher = more toxic; details: 5 µM;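 also: HepG2-A16-CD81 hepatoma cells plated as in the liver-stage assay but without sporozoites, with DMSO wells as negative and 25 µM puromycin as positive control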
[1] = system: Plasmodium falciparum NF54 stage IV/V gametocytes; assay: % inhibition of gametocyte viability (PrestoBlue); higher = more inhibition; details: 48 h
Summary of the method: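 Compound was tested at 1 or 5 µM against Stage IV/V NF54 gametocytes plated at 100 µL/well (2% gametocytaemia, 5% haematocrit). After 48 h of stationary, hypoxic incubation at 37 °C, 10 µL PrestoBlue was added for 2 h before reading 612 nm fluorescence from 70 µL of transferred supernatant. Gametocyte viability inhibition, as a percentage, was scaled against vehicle and kill controls from a single run.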

[2] = system: Plasmodium falciparum NF54 asexual blood stage; assay: % inhibition of asexual blood stage proliferation (pLDH); higher = more inhibition; details: 72 h
Summary of the method: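 In 96-well plates, compound at 2 or 20 µM was added to Plasmodium falciparum NF54 ring-stage cultures (1% haematocrit, 2% parasitaemia). Plates were incubated for 72 h at 37 °C in 4% CO2, 3% O2 and 93% N2, and survival was then read at 620 nm using the parasite lactate dehydrogenase assay. Inhibition of asexual proliferation, expressed as a percentage, was normalised to controls.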

[3] = system: Plasmodium falciparum NF54 stage IV/V gametocytes; assay: % inhibition of gametocyte viability (ATP bioluminescence); higher = more inhibition; details: 24 h
Summary of the method: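 Density gradients were used to enrich stage IV/V NF54 gametocytes, which were then seeded into 96-well plates at 30,000 per well with compound at 1 or 5 µM. The plates were incubated at 37 °C for 24 h, and ATP was measured with the Promega BacTiter Glo bioluminescence system. Percent inhibition of gametocyte viability was normalised to the plate controls from a single run.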

[4] = system: Plasmodium falciparum NF54 stage IV/V gametocytes; assay: % inhibition of gametocyte viability (luciferase reporter); higher = more inhibition; details: 48 h
Summary of the method: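 Luminescence from 30 µL lysate combined with 30 µL Promega luciferin substrate was recorded on a GloMax-Multi+ reader using 10 s integration. The lysate came from stage IV/V NF54-Pfs16-GFP-Luc gametocytes (2% gametocytaemia, 2% haematocrit) held with compound at 1 or 5 µM for 48 h at 37 °C under stationary, hypoxic conditions. Percent inhibition was normalised against controls run once.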

| Compound | % viability of CHO cells (CHO; 2 µM) [%] | % viability of CHO cells (CHO; 20 µM) [%] | % inhibition of HepG2 viability (HepG2-A16-CD81) [%] | % inhibition of gametocyte viability ([1]; 1 µM) [%] | % inhibition of gametocyte viability ([1]; 5 µM) [%] | % inhibition of asexual blood stage proliferation ([2]; 2 µM) [%] | % inhibition of asexual blood stage proliferation ([2]; 20 µM) [%] | % inhibition of gametocyte viability ([3]; 1 µM) [%] | % inhibition of gametocyte viability ([3]; 5 µM) [%] | % inhibition of gametocyte viability ([4]; 1 µM) [%] | % inhibition of gametocyte viability ([4]; 5 µM) [%] |
| --- | --- | --- | --- | --- | --- | --- | --- | --- | --- | --- | --- |
| CC1CN(c2ncnc3c2c(-c2ccccc2)cn3-c2ccc(F)cc2)CC(C)O1 (stereo unspecified) | 82.6 | 122 | 6.07 | 17.3 | 1.77 | 75.6 | 95.5 | < 0 | < 0 | < 0 | < 0 |
| Cc1onc(-c2ccccc2)c1-c1ccc(S(N)(=O)=O)cc1 | 120 | 106 | -1.58 | 12.1 | 41.6 | 48.8 | 77.5 | 1.41 | < 0 | 0.106 | < 0 |
| OCCC#Cc1nc(-c2ccc(F)cc2)c(-c2ccncc2)n1CCCc1ccccc1 | 107 | 83 | 5.38 | < 0 | 30.5 | 15.3 | 83 | 1.66 | 8.02 | 5.66 | 32.2 |
| Cc1ccc(C)c(OCCCCCCN2C[C@H](O)[C@@H](O)[C@H](O)[C@H]2CO)c1 | 111 | 110 | 4.29 | < 0 | < 0 | 8.28 | 41.4 | 1.96 | < 0 | 5.24 | 11 |
| N#Cc1c(F)c(Cl)c(NCc2ccccc2)c(C#N)c1F | 102 | -2.81 | 2.78 | 20.8 | 49.5 | 56.1 | 95.3 | < 0 | 20.5 | 2.47 | 52.5 |
| Cc1cc(C)n(O)c(=O)c1 | 108 | 109 | -0.333 | < 0 | 3.7 | -9.1 | 4.56 | < 0 | 3.75 | < 0 | < 0 |
